Assay outcomes deposited in PubChem BioAssay by National Center for Advancing Translational Sciences (NCATS).
Most compounds without a hit are left out; they make up all but 6.4% or so of the library.
RORg inh: qHTS for inhibitors of ROR gamma transcriptional activity; Potency, µM (highest dose often 53.6 µM), hits mostly inhibitors; Drosophila S2 Gal4-RORgamma UAS-luciferase reporter, 20 h; AID 2551, 2010; 5.4% of 310,000 active; also: nearly all actives have a fitted effect of over 60% in size
Target sequence (P51450 whole entry, looked up, the tested form may be a part): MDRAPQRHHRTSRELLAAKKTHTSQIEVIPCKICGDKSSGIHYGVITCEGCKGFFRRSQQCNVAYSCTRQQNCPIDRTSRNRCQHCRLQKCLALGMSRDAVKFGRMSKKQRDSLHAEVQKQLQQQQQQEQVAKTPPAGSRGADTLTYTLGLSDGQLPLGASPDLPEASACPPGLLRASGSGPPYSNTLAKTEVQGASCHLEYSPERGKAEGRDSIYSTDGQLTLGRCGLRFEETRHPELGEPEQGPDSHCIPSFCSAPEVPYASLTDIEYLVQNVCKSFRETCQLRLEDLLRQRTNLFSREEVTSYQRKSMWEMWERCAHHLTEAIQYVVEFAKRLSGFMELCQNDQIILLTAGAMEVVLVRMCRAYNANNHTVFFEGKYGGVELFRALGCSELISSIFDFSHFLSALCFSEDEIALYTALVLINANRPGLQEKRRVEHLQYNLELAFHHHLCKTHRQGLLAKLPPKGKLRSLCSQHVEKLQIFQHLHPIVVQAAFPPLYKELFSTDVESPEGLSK
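A Gal4/UAS one-hybrid system in insect cells: metallothionein-promoter Gal4–ROR gamma fusion plus Photinus luciferase reporter. Copper sulfate 700 uM final, 20 hr ambient incubation, luminescent detection after 10 min with reagent.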
Luc counter: Counterscreen for Luciferase (Kinase-Glo TM) Inhibition. Luciferin 4-monooxygenase (Photuris pensylvanica), Q27757. Kinase-Glo luciferase, ATP luminescence, 8 min. Potency, µM (doses to about 38.3 µM), most hits filed as inhibitors. 0.28% of 200,000 active. AID 1379, 2008; also: nearly all actives have a fitted effect of over 60% in size
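Inhibition of Kinase-Glo luciferase light generation was assessed at 10 uM ATP in pH 7.2 imidazole buffer, with luminescence measured after eight minutes at ambient temperature.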
Gal4-VP16 FLuc: VP16 counterscreen qHTS for inhibitors of ROR gamma transcriptional activity; AID 2546, 2010; Potency, µM (titrated, usually from 53.6 µM), hits mostly inhibitors; 3.5% of 310,000 active; Drosophila S2 Gal4-VP16 UAS-luciferase, luminescence, 20 h;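 also: Gal4-VP16 expression switched on by copper sulfate through the metallothionein promoter; nearly all actives have a fitted effect of over 50% in size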
Of the large screens only hits and unclear results are named; the others gave an inactive call. Calls follow the shape of the dose curve; as a rule, active = well fitted curve in the direction sought with a large enough effect; inconclusive = small, poorly fitted or top-dose-only effect, or another doubt; inactive = no such curve, though single readings can be large; an effect the other way counts as inactive or inconclusive.

C#CCSc1nc2sc3c(c2c(=O)n1C)CCC3	none (no result: Luc counter)
COc1ccc(NC(=S)NC23CN4CN(CN(C4)C2)C3)c(OC)c1	none
Cc1cc2nc(-c3ccc(SCC(=O)Nc4ccc5c(c4)OCCO5)nc3)[nH]c2cc1C	Luc counter 11.2µM, Gal4-VP16 FLuc inconclusive
COc1ccc(CC(=O)NNC(=O)c2nn(Cc3ccccc3)c(=O)c3ccccc23)cc1OC	none (no result: Luc counter)
Cc1ccc(NC(=O)c2nnn(-c3ccc4c(c3)OCCO4)c2N)cc1	none (no result: Luc counter)
O=C1CCC(=O)N1c1ccc(-c2nc3ccccc3s2)cc1	RORg inh inconclusive, Gal4-VP16 FLuc inconclusive
CCC(C)Nc1c2c(nc3c(-c4ccccc4)c(C)nn13)CCC2 (stereo not given)	RORg inh 10µM
COc1cccc(N2CCN(C(=O)c3ccc4nc(N5CCC(C)CC5)sc4c3)CC2)c1	RORg inh 13µM (no result: Luc counter)
O=C(N=Nc1c(O)[nH]c2ccccc12)c1ccco1	RORg inh inconclusive, Luc counter 10µM, Gal4-VP16 FLuc inconclusive
COc1cccc(/C=C2\SC(=S)N(CCC(=O)N3CCCCC3CCO)C2=O)c1 (stereo not given)	RORg inh inconclusive (no result: Luc counter)
CCN(CC(=O)Nc1ccc(NC(C)=O)cc1)C(=O)/C=C/c1ccc(S(=O)(=O)N2CCCCCC2)cc1	none (no result: Luc counter)
Cc1c(CCC(=O)N2CCC(C(=O)O)(c3ccccc3)CC2)c(=O)oc2cc3oc4c(c3cc12)CCCC4	RORg inh 1.1µM, Gal4-VP16 FLuc inconclusive (no result: Luc counter)
Cc1ccc(Nc2nc(CSc3nnc(-c4cccnc4)n3-c3ccccc3C)cs2)cc1	RORg inh 5.01µM, Gal4-VP16 FLuc inconclusive
COc1ccc(NC(=O)CCN2CCOCC2)c(OC)c1	none
CN1CCN(C(=S)Nc2ccc(Cl)cc2Cl)CC1	none
Nc1ncc(Br)cc1S(=O)(=O)NCCc1ccccc1	none (no result: Luc counter)
COc1ccccc1C(=O)N/C(=N/c1nc(C)cc(C)n1)Nc1ccccc1	RORg inh 10µM, Gal4-VP16 FLuc inconclusive (no result: Luc counter)
CC(Oc1ccccc1)C(=O)Nc1nnc(S(=O)(=O)N(C)c2ccccc2)s1 (stereo not given)	RORg inh inconclusive (no result: Luc counter)
Cc1cccc(NC(=O)[C@H](Cc2ccccc2)NC(=O)OCc2ccccc2)c1	none
CCOC(=O)C(C)CC(C)C(=O)N1CCOCCOCCN(C(=O)C(C)CC(C)C(=O)OCC)CCOCC1 (stereo not given)	none
COC(=O)NC(/C(C(=O)OC)=C(\C)NCc1ccccc1)c1ccccc1 (stereo not given)	none (no result: Luc counter)
C=CCN(C(=O)CC(NC(C)=O)c1ccccc1)c1nc(-c2ccc(S(C)(=O)=O)cc2)cs1 (stereo not given)	RORg inh inconclusive (no result: Luc counter)
CN1C(=O)C[C@@H](C(=O)N[C@@H](Cc2cnc[nH]2)C(=O)N2CCC[C@H]2C(N)=O)NC1=O	none (no result: Luc counter)
O=C(c1ccc(Br)cc1)c1cc2ccc(O)cc2oc1=O	none (no result: Luc counter)
CCCCCCCCCCCCCCC(C(=O)O)C(O)(CC(=O)OC)C(=O)O (stereo not given)	Gal4-VP16 FLuc inconclusive
O=C(CCCN1C(=O)/C(=C/c2ccco2)SC1=S)Nc1ccccc1C(=O)O	none (no result: Luc counter)
COc1cc(/C=C/C(=O)N2CCCC2)cc(OC)c1OC	none
COc1ccc(CNC(=S)Nc2ccccc2C)cc1	RORg inh 17.8µM, Gal4-VP16 FLuc 10µM
O=Cc1ccccc1-n1cncn1	none
COC(=O)c1cc(S(=O)(=O)NCC2CCN(Cc3cccc(Cl)c3)CC2)c[nH]1	none (no result: Luc counter)
O=C(/C=C/c1ccc(O)c(O)c1)OCCc1ccccc1	RORg inh inconclusive, Gal4-VP16 FLuc 10µM
C=CCC(Nc1ccc(OC)cc1)(C(=O)OCC)c1ccccc1 (stereo not given)	none
COc1ccc(C(C(=O)NCC2CCCO2)N(C(=O)CNC(=O)c2cccs2)c2ccccc2C)cc1OC (stereo not given)	none
O=c1c2ccccc2nnn1COc1cccc(Cl)c1	RORg inh inconclusive
COc1ccc(C2/C=C\CN(S(=O)(=O)CC34CCC(CC3=O)C4(C)C)CC(=O)N2Cc2ccc(F)cc2)cc1 (stereo not given)	none (no result: Luc counter)
C=C1CCN(C(C(=O)O)C(C)C)S(=O)(=O)c2ccccc21 (stereo not given)	none (no result: Luc counter)
CC(=O)Nc1cccc(-c2nnc(-c3ccccc3)o2)c1	none
Cc1ccc(S(=O)(=O)N(C)C)cc1-n1c(SCC(=O)Nc2ccc(F)c(F)c2F)nc2ccccc2c1=O	none
O=C(C1CCCCC1)N1CCN=C1SCc1cccc([N+](=O)[O-])c1	none
Cn1cc(C(=O)N/N=C/C=C/c2ccccc2)ccc1=O	RORg inh inconclusive, Gal4-VP16 FLuc inconclusive
CCOC(=O)c1sc(N2N=C(C)C(N=Nc3cccc(C)c3)C2=O)nc1C (stereo not given)	RORg inh 11µM, Gal4-VP16 FLuc inconclusive (no result: Luc counter)
Cc1ccc(C(=O)Nc2ccc(NC(=O)c3cccs3)cc2)cc1[N+](=O)[O-]	none
C=CCn1c(O)c(N=NC(=O)c2ccc3c(c2)OCO3)c2ccccc21	none
Cc1nn(CCc2n[nH]c(=S)n2C2CCCCC2)c(C)c1Br	RORg inh 5.6µM, Gal4-VP16 FLuc inconclusive
Cc1c(Cl)cn2c(=O)cc(CN(C)Cc3nc4ccccc4c(=O)[nH]3)nc2c1Cl	RORg inh 18µM
O=C(Nc1ccccc1)O/N=C/c1ccc(F)cc1	RORg inh 10µM, Gal4-VP16 FLuc inconclusive (no result: Luc counter)
